Test results: publication PMC5540273 (PLoS ONE, 2017)

Experiments:
Settings in all cases: concentration: 1 μM, replicates: in singlicate; n = 1
[1] = system: HIPK3
[2] = system: HIPK4
[3] = system: HPK1
[4] = system: HUNK
[5] = system: ICK
[6] = system: IGF1R
[7] = system: T1, IKK-alpha
T1 construct: gene CHUK

[8] = system: T2, IKK-beta
T2 construct: gene IKBKB

[9] = system: T3, IKK-epsilon
T3 construct: gene IKBKE

[10] = system: INSRR
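Also: KINOMEscan kinase panel screen.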

| SMILES | %Inh [1] | %Inh [2] | %Inh [3] | %Inh [4] | %Inh [5] | %Inh [6] | %Inh [7] | %Inh [8] | %Inh [9] | %Inh [10] |
| --- | --- | --- | --- | --- | --- | --- | --- | --- | --- | --- |
| COc1ccc(-c2cc3c(C)nc(N)nc3n([C@H]3CC[C@H](O)CC3)c2=O)cn1 | 0% | 0% | 0% | 0% | 0% | 0% | 0% | 0% | 0% | 0% |
| CN1C(=O)C(Nc2ccccc2)=C(c2ccccc2)C1=O [SB-300079] | 0% | 0% | 0% | 67% | 0% | 0% | 11% | 0% | 0% | 0% |
| Nc1ncnc2c1ncn2-c1cccc(F)c1 [SKF-97560] | 14% | 6% | 23% | 10% | 6% | 1% | 13% | 19% | 23% | 0% |
| COc1ccc(Nc2nccc(N3CCC(NS(=O)(=O)c4ccc(NC(C)=O)cc4)C3)n2)cc1 (stereo not shown) [GSK1379729] | 14% | 12% | 64% | 0% | 13% | 22% | 12% | 6% | 12% | 21% |
